Test results: the supplement of paper PMC3334620
Over roughly 33,000 sequences, “E-score (-0.5 to 0.5)” has its median near -0.0014; the highest 2% begin near 0.25. This excerpt belongs to a sample that is enriched for the highest values.

molecular target: T1, Cad1 (UniProt P24813); test: PBM E-score (8-mer binding enrichment) (E-score (-0.5 to 0.5)); higher = stronger / more preferred TF binding; details: protein concentration: 100 nM; construct: GST-full length
T1 sequence: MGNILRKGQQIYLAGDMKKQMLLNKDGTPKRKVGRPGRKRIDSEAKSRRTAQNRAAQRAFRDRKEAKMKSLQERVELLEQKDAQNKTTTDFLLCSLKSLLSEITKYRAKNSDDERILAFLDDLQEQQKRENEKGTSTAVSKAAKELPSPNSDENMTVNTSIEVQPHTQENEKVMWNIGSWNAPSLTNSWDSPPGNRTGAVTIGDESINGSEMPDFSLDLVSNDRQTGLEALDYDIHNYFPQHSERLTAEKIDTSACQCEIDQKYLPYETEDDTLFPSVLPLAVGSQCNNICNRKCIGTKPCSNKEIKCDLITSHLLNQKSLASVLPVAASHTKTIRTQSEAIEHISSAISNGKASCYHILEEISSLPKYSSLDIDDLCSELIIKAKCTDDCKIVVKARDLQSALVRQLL
Description: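 Universal 'all 10-mer' protein binding microarrays (Agilent AMADID 015681) probed with GST-tagged S. cerevisiae TFs (full-length or DBD) made by in vitro transcription/translation (PURExpress), about 100-200 nM. Bound TF was detected with fluorescent anti-GST. Each ungapped 8-mer (which stands for itself and its reverse complement) is scored by the PBM enrichment score (E-score), a modified Wilcoxon-Mann-Whitney statistic from -0.5 to +0.5, computed with the Universal PBM Analysis Suite. Scale: above 0.35 generally sequence-specific binding.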

In order of rising “PBM E-score” value:
1. GAGAGCCC  -0.458
2. AGGAGACT  -0.286
3. CCAGTCTC  -0.286
4. GCCCTAAA  -0.269
5. CCCAGCGG  -0.264
6. AGGGGGAA  -0.248
7. CTAGAGAC  -0.243
8. CCTCCAGA  -0.208
9. AAGGGACG  -0.195
10. AAGATGTC  -0.188
11. CCTGCTAG  -0.182
12. GGCTGGTA  -0.18
13. TAGAGGCA  -0.166
14. CATCTGGA  -0.165
15. CCGGTAGC  -0.164
16. ACGCCTAT  -0.161
17. CCCCTAAC  -0.15
18. GAGGTGGC  -0.149
19. GCTGACCC  -0.145
20. AGGATCCC  -0.144
21. CCCTATAG  -0.143
22. CCTGACTC  -0.139
23. CAGGGTCC  -0.134
24. CCAGATGA  -0.131
25. AAACATAA  -0.131
26. GACCGATC  -0.128
27. CCGATGGC  -0.118
28. CCCAGACA  -0.108
29. CTGTCGGC  -0.107
30. ACTGACCA  -0.105
31. AGTTGGAT  -0.0953
32. CGAACGCC  -0.0886
33. AGACCACA  -0.0838
34. AGCCGCTG  -0.0754
35. CAACATAG  -0.073
36. CGATCCCA  -0.0615
37. ACATTGTG  -0.0593
38. CCAGTAAA  -0.0575
39. AGAGCGAG  -0.0569
40. ATATCGCA  -0.0511
41. GGCATTGA  -0.0489
42. CGGGTGGA  -0.0447
43. CTGGAATC  -0.0416
44. TCTTCAAA  -0.0389
45. AGCGTGAG  -0.0272
46. ATACTCTA  -0.0262
47. AGTTGAGA  -0.0203
48. GAGACGTA  -0.0175
49. CTATAGCA  -0.0148
50. AAACAAAA  -0.0143
51. ATAATTGG  -0.0135
52. AATATCCT  -0.0122
53. ACAGCGCC  -0.0091
54. AGTGTAGC  -0.0088
55. AGGACGCG  -0.00704
56. ATAATTCC  -0.00553
57. ACCGCGAG  -0.00282
58. CCATTGTC  0.00119
59. AGAATTAG  0.00824
60. CTCGAAGC  0.00892
61. GGAGCGTA  0.0102
62. ACGGCGTA  0.0105
63. ATAAAACA  0.0107
64. AAGAGCCA  0.0145
65. AAATTCAC  0.0164
66. AGCGCGAG  0.0178
67. GTTGACTA  0.0212
68. TCGGGGAA  0.0236
69. CGAGCGAC  0.0243
70. CCATTATC  0.0253
71. CAGTCTGA  0.0314
72. TATAAGAA  0.0437
73. AATCGGAG  0.0523
74. AATTATCC  0.0534
75. CGCGTGAC  0.056
76. TTAATTAA  0.0562
77. ATCGCGCA  0.0635
78. AATTCCAT  0.0643
79. AAATTTTC  0.0644
80. CATTAAGC  0.0681
81. CGTTAGCC  0.0683
82. GCATTCAA  0.0687
83. AATTGGTC  0.0715
84. ATATCGCC  0.0776
85. GAACAAAC  0.0779
86. ATATAATC  0.0826
87. ACTTATCT  0.0827
88. GGACAAAA  0.0884
89. ACATTATG  0.0893
90. CTCGCGAA  0.0936
91. AGGAATTG  0.0938
92. AGCACTAA  0.094
93. CGCAACAA  0.0963
94. GAACTCGA  0.0968
95. CCTCAATC  0.0973
96. ACACAAAA  0.0974
97. ATCGTGCC  0.102
98. AATTCCAC  0.111
99. GAACATAA  0.111
100. CGTTACGA  0.111
101. ACTGACTA  0.116
102. ACAATTAC  0.119
103. TGAGCGAA  0.123
104. CAACATAC  0.132
105. CACAGCGA  0.133
106. CGACAAAA  0.136
107. ATCGCGCC  0.143
108. GATGCAGA  0.146
109. TATGTGGA  0.146
110. CTAATTAA  0.147
111. ACAATTAA  0.148
112. ATAATTGA  0.149
113. ATAATTTC  0.154
114. CGCACTAA  0.155
115. ATCGTGCA  0.166
116. ATAATTCG  0.168
117. CGATCGCA  0.169
118. GATGACTA  0.172
119. CAACTCGA  0.175
120. CGCGCGAA  0.175
121. ATCCGTAC  0.177
122. AGTATCTC  0.178
123. GCACAAAA  0.18
124. ATCAGCAG  0.191
125. AGAATTAT  0.191
126. AAAATTTG  0.196
127. CTAATTAC  0.199
128. CAAATTTC  0.201
129. GGAATTAC  0.21
130. AATCGGAA  0.211
131. GTAATTAA  0.218
132. CCAATTAG  0.223
133. ACCGCGCG  0.225
134. ATTATAAT  0.227
135. ATCGCGAT  0.237
136. CACGCGAG  0.239
137. ATCGCGAA  0.243
138. AATTATCG  0.247
139. AATTATTA  0.249
140. TGACAAAA  0.251
141. GCTGACCA  0.252
142. TCACAAAA  0.253
143. CAACATAA  0.255
144. AATTCCAG  0.257
145. CGAGCGAG  0.258
146. ATCGCGAG  0.264
147. AATTATCA  0.266
148. ACAATTAT  0.267
149. ATATCGCG  0.267
150. CGCGTGAG  0.269
151. GAACAAAA  0.274
152. ACATTATC  0.274
153. TAACTCGA  0.275
154. ATAATTTG  0.278
155. CTCGCGAG  0.279
156. AATTATCT  0.282
157. ATCGCGCG  0.282
158. AATCGGAT  0.283
159. ATAATTAG  0.285
160. TAACATAA  0.287
161. ACATTGTC  0.292
162. ATAATTAC  0.295
163. CGCGCGAG  0.302
164. TGCACTAA  0.32
165. ATAATTAA  0.323
166. ATCGTGCG  0.325
167. CAAATTTG  0.33
168. GTAATTAC  0.33
169. GCTGACTA  0.335
170. CCTGACTA  0.351
171. ATAATTAT  0.377
172. CTAATTAG  0.41
